In the library only some 0.44% were active in any assay of this set; here they are far more common.
Epigenetic derep: epigenetic control regulation, reporter derepression. murine LDR cells, GFP reporter derepression, 30 h. Potency, µM (top dose mostly 53.9 µM), inactives show top-dose GFP activation, actives largely listed as activators. 280,000 tested, 0.2% active; further: potency means the concentration at half of the fitted maximal effect; % of control where 0% means no effect; nearly all actives have a fitted effect of over 60% in size
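GFP-positive cell count by laser-scanning cytometry (objects 20–120 um) after 30 h, 37 C compound exposure of murine LDR cells; reporter is CMV-GFP integrated at a silenced locus, inducible by HDAC or DNMT inhibitors.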
B2AR arrestin: recruits beta-arrestin to the human beta2-adrenergic receptor; P07550; beta-arrestin recruitment to beta2AR, cell-based reporter; Potency, µM (highest dose often 46.1 µM), inactives show top-dose activation, hits mostly activators; 330,000 tested, 0.02% active;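 further: potency means the concentration at half of the fitted maximal effect; 0% = DMSO controls and full agonism = EC100 isoproterenol or metaproterenol; nearly all actives have a fitted effect of over 65% in size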
p53 reactivator: restores transcriptional activity of mutant p53 | H1299 p53-A138V BP100-luciferase reporter, luminescence, 24 h | 320,000 tested, 0.063% active | Potency, µM (titrated, usually from 92.2 µM), for inactives: top-dose activity change, positive = activation, usual class: activators; further: potency means the concentration at half of the fitted maximal effect; % of control where 0% means no effect; nearly all actives have a fitted effect of over 45% in size
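H1299 (p53-null), stable ts p53-A138V + BP100-Luc; 1000 cells/well, Opti-MEM/10% FBS; cpd 4 pt, 1:5; 24 h, 37 deg C, 5% CO2; detection reagent 10 min RT; luminescence.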
PI4K2A inh: PI4K2A (human) kinase inhibition. Q9BTU6. 420,000 tested, 0.13% active. purified PI4K2A, ADP-Glo luminescence, 1 h; active compounds read low. activity change, negative = inhibition, % at 76.9 µM; in the data active means activity change below about -50%; inconclusive means mostly about -30% to -49%;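 further: -100% = wells without enzyme as full effect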
Target sequence (Q9BTU6 whole entry, looked up): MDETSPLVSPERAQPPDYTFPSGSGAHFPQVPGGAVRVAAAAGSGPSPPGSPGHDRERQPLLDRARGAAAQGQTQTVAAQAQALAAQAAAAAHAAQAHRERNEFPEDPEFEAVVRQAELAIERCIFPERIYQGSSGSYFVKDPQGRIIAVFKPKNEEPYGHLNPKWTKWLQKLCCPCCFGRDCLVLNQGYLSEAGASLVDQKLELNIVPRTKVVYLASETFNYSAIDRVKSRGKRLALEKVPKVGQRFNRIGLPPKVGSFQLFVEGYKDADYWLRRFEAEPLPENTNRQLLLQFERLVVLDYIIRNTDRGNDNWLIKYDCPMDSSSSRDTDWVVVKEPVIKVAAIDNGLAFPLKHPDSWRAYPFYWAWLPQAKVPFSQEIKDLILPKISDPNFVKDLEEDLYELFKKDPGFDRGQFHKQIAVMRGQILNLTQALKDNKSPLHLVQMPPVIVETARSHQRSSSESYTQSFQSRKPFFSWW
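PI4K2A activity was measured by ADP-Glo luminescence: enzyme (4 ug/mL stock) and phosphatidylinositol (1.2 mM stock) in Tris pH 7.5/MgCl2/EGTA/Triton X-100 buffer were reacted with ATP (300 microM stock) for one hour at ambient temperature.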
Pin1 inh: inhibitors of human Pin1 | Pin1 FP peptide displacement, HiFluor488, 10 min | Potency, µM (top dose mostly 115 µM), inactives show top-dose activity, negative = inhibition, most hits filed as inhibitors | 390,000 tested, 0.009% active; active means well fitted inhibition curve with a large enough effect in the polarisation, with a control signal flat, not every such curve was filed as active; inconclusive means small, poorly fitted or top-dose-only effect, or effect the other way, or a change in a side signal; inactive means no such curve, though single readings can be large or run the other way; the % refers to the polarisation; further: potency means the concentration at half of the fitted maximal effect; on the % scale 0 is the no-effect control and ±100 the full control effect
Target sequence (Q13526 whole entry, looked up): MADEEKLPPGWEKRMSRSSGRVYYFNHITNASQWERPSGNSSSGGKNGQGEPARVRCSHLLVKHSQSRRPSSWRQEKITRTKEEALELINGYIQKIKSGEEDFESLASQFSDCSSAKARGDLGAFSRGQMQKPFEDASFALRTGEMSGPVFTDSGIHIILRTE
Giardia killer: kills Giardia lamblia; Giardia lamblia trophozoite viability; activity change, % at 7.66 µM, hits read low; 340,000 tested, 0.15% active; AID 540267; in the data active means activity change below about -80%; inconclusive means between about -30% and that limit;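 further: parasites exposed to compound for two days anaerobically before the ATP read; on the % scale 0 is the no-effect control and ±100 the full control effect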
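Trophozoite viability was measured as ATP-dependent luminescence, read 15-30 min after reagent addition. Before that, parasites at 100 cells/well were exposed to compounds for 48 h, anaerobically, at 37 deg C.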
Numbers without * were called inactive; u = inconclusive; x = no result given. Unless noted, the call rests on the fitted dose curve; in most records, active means well fitted curve in the direction sought with a large enough effect; inconclusive means small, poorly fitted or top-dose-only effect, or another doubt; inactive means no such curve, though single readings can be large; an effect the other way counts as inactive or inconclusive.

SMILES	Epigenetic derep	B2AR arrestin	p53 reactivator	PI4K2A inh	Pin1 inh	Giardia killer
CC1C/C(=C/c2ccncc2)C(=O)/C(=C/c2ccncc2)C1 (stereo not drawn)	u	0%	-9%	-20	0%	u
CN(C)c1cc(Cl)c2nonc2c1N	-1%	1%	0%	-57*	-12%	-7
COc1cc(/C=N\NC(=O)CNC(=O)C2COc3ccccc3O2)ccc1O (stereo not drawn)	9%	0%	-4%	-2	-7%	-19
COc1ccc(N2C3=C(CC4=C2CCCC4=O)C(=O)CCC3)cc1	8%	0%	-1%	-56*	u	-16
O=C1c2ccccc2C(=O)N1c1ccccc1O	x	x	x	x	-2%	x
O=C(O)CCCC[P+](c1ccccc1)(c1ccccc1)c1ccccc1	x	x	x	2	x	x
CN(c1ccccc1)c1ccc(/C=N/NC(=O)CC#N)cc1	2%	1.3µM*	-6%	3	u	2
O=[N+]([O-])c1ccc(NNC(=S)Nc2ccc(F)cc2)cc1	3%	-1%	28µM*	-14	8%	3
Nc1ncnc2c1ncn2C1CCC(CO)C(O)C1 (stereo not drawn)	0%	-1%	-12%	-54*	-10%	-5
O=Cc1cccc(Oc2ncccn2)c1	-2%	0%	5%	4	0%	-11
CCN(CC)CCOC(=O)c1ccc(N/C=C(/C#N)c2nc(-c3ccc4c(c3)OCO4)cs2)cc1	3%	0%	-2%	0	u	-103*
CC(C)(C)OC(=O)CN1C(=O)S/C(=C\c2ccc(-c3cccc(C(=O)O)c3)o2)C1=O	x	-1%	x	x	x	x
Cc1ccc(NC(=O)/C(C#N)=C/c2ccc(C)s2)c(C)c1	3.2µM*	0%	2%	-4	u	-17
O=C1CCc2cc(S(=O)(=O)Nc3ccncc3)ccc2N1	x	x	x	x	2%	x
CC1C/C(=C/c2cccn2C)C(=O)/C(=C/c2cccn2C)C1 (stereo not drawn)	11µM*	1%	3%	-16	u	2
CC(=O)N1CCCc2cc(S(=O)(=O)Nc3ccc(C)c(C)c3)ccc21	x	x	x	x	3%	x
O=C1NC(=S)S/C1=C\C=C\c1ccc([N+](=O)[O-])o1	u	0%	-14%	-14	0%	-86*
CC(=O)c1ccc(NC(=O)c2ccc3nc(-c4ccco4)c(-c4ccco4)nc3c2)cc1	4%	0%	-3%	-56*	19µM*	1
O=C(c1ccco1)N1CCNCC1	x	x	x	0	x	x
O=C1C(=Cc2cccn2-c2ccc(O)cc2)C(=O)c2ccccc21	22µM*	0%	1%	-9	u	-15
CCN(CC)c1ccc(/C=N/NC(=O)CNC(=O)C2COc3ccccc3O2)c(O)c1 (stereo not drawn)	x	0%	18µM*	-2	46%	-3
O=S1(=O)N=C(Sc2cccc3cccnc23)c2ccccc21	x	x	x	x	-6%	x
Cc1ccccc1NC(=S)Nc1cccc2cnccc12	-1%	0%	5%	-23	-6%	-3
CCC(=O)N1CCN(c2ccccc2NC(=O)c2ccc([N+](=O)[O-])o2)CC1	x	0%	u	-3	-3%	-90*
CCC(=O)Oc1ccc2c(c1)CC[C@@H]1[C@@H]2CC[C@@]2(C)[C@H]1C[C@@H](OC(=O)CC)[C@@H]2OC(=O)CC	x	x	x	2	x	x
SMILES	Epigenetic derep	B2AR arrestin	p53 reactivator	PI4K2A inh	Pin1 inh	Giardia killer
COc1ccc(C2c3c(ncn(CCc4ccccc4)c3=N)Oc3ccc4ccccc4c32)cc1OC (stereo not drawn)	x	x	x	x	3%	x
CCn1c2ccc(OC)cc2c2nc3ccccc3nc21	-2%	-1%	-17%	-9	u	-1
CCC(CN)=C(c1ccccc1)c1ccccc1	x	x	x	-1	x	x
O=c1oc(Nc2ccc(F)cc2)nc2ccccc12	0%	0%	8%	-57*	-4%	19
N=c1n(CC(=O)c2ccc([N+](=O)[O-])cc2)c2ccccc2n1Cc1ccc(Cl)cc1	16µM*	0%	2%	u	u	-18
Cc1cc(C)c2c(N)c(C(=O)Nc3ccccc3C(F)(F)F)sc2n1	0%	x	x	-8	5%	x
CN(C)c1ccc(/C=N/N=C2/NC(=O)/C(=C/c3ccc([N+](=O)[O-])cc3)S2)cc1	5%	0%	-2%	4	17%	-93*
O=C(Cc1ccccc1)N/N=C/c1ccc([N+](=O)[O-])s1	-3%	4%	15%	-1	-6%	-91*
COc1ccc(OC)c(N/C(C)=C/C(=O)c2ccccc2)c1	0%	-2%	u	-12	0%	-1
N#C/C(=C/c1ccc(N2CCOCC2)o1)c1ccc(Cl)cc1	3.2µM*	11%	-62%	-9	u	7
Cc1c(C(=O)OCC(C)C)[nH]c2c1C(=O)CC(c1ccco1)C2 (stereo not drawn)	6%	0%	u	-9	29%	8
CCOC(=O)c1cc(N)cc([N+](=O)[O-])c1	1%	6%	-3%	4	-5%	-16
Cn1c(/C(C#N)=C(\O)c2ccc([N+](=O)[O-])s2)nc2ccccc21	x	2%	5%	3	0%	-86*
O=C(CSc1cccc2cccnc12)N/N=C/c1ccc(F)cc1	0%	3%	-3%	-17	-3%	3
Cc1ccc([N+](=O)[O-])cc1NC(=O)c1ccc2c(c1)OCO2	-5%	0%	3%	4	-4%	3
O=C1C(C2=C(O)c3ccccc3C2=O)=Nc2ccccc21	7.9µM*	-3%	-5%	-11	-5%	5
Cn1nnnc1Sc1ncnc2scc(-c3ccc4c(=O)ccoc4c3)c12	x	x	x	x	-4%	x
O=C(N/N=C/c1ccco1)c1ccn[nH]1	-2%	0%	4%	-76*	-2%	-9
CCOCc1cc(CN2CCN(c3ccccc3OC)CC2)c(O)c2ncccc12	u	x	x	-3	-4%	x
COc1ccc([C@H](C)NC[C@H](O)c2ccc(O)c(NC=O)c2)cc1	-3%	18µM*	1%	-5	0%	-5
Cn1c(-c2ccccc2)cc2ccccc21	x	0%	1%	-5	0%	-8
CCCCC/C=C\C/C=C\CCCCCCCC(=O)NC(C)c1ccccc1 (stereo not drawn)	x	x	x	0	x	x
COc1cc(/C=C(\C#N)c2nc3ccccc3s2)ccc1OCC(=O)Nc1ccccc1	3.2µM*	4%	-5%	6	u	9
Cc1cc2c(s1)c1cnn(Cc3ccc(C)c(F)c3)c(=O)c1n2C	x	x	x	x	21%	x
Cc1nc2c(nc1C)C(=O)c1ccccc1C2=O	x	x	x	-56*	12%	u
CCN(CC)CCOC(=O)c1ccc(N/C=C(/C#N)c2nc(-c3ccc(OC)cc3)cs2)cc1	1%	-1%	0%	-1	u	-8
O=C(Cn1c2ccccc2c(=O)c2ccccc21)N/N=C/c1cc([N+](=O)[O-])ccc1N1CCCCCC1	20µM*	0%	-5%	2	u	3
O=C(NCc1nnnn1-c1ccc(F)cc1)c1ccc([N+](=O)[O-])o1	x	1%	-24%	-3	-1%	-95*
COC(=O)[C@H]1[C@H]2C[C@@H]3c4[nH]c5cc(OC)ccc5c4CCN3C[C@H]2C[C@@H](OC(=O)/C=C/c2ccc(O)c(OC)c2)[C@@H]1OC	x	x	x	1	x	x
COc1ccccc1Oc1nc2c(C)cccn2c(=O)c1/C=C(\C#N)c1nc2ccccc2[nH]1	13µM*	x	x	-2	u	x

Screens as filed in PubChem.
